# Results taken from PubChem BioAssay.
# Values without a mark were called inactive. Some of the results follow. Active and inactive are the calls of the source. Cut-off read from the data, not from the text of the source, unless noted: active = inhibition above about 42%; inactive = the rest.
# Assays:
# [1] = biological target: Nuclear receptor coactivator 1 (Homo sapiens) (UniProt Q15788); experiment: NCOA1 GAL4-fusion reporter inhibition – cell-based, luminescence, quadruplicate, confirmation (AID 588820;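 active = mean inhibition above 46.68%, the untreated control wells mean plus 3 SD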;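 note: 0% = DMSO wells and 100% = gossypol 36 µM treated wells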); conditions: HEK293 GAL4-SRC1 luciferase reporter, at 3.6 µM, stronger effect = higher value
# [2] = repression of VP16-driven luciferase reporter – cell-based, luminescence, high throughput, counter-screen for SRC1 inhibitor project (AID 588824; in the data active = inhibition above about 25%); conditions: cell-based VP16 transactivation luciferase luminescence; at 3.6 µM; stronger effect = higher value
# [3] = StAR promoter reporter inhibitors, counter-screen for LRH-1 inverse agonist project, cell-based, luminescence, high throughput (AID 651611; in the data active = inhibition above about 28%); conditions: StAR promoter luciferase reporter counterscreen, at 3.6 µM, stronger effect = higher value
# [4] = biological target: Nuclear receptor subfamily 5 group A member 2 (Homo sapiens) (UniProt O00482); experiment: NR5A2 activity suppression in reporter cells – cell-based, luminescence, confirmation (AID 651613); conditions: cell-based LRH-1 luciferase reporter, inverse agonism; at 3.6 µM; stronger effect = higher value;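 note: HEK293T cells co-transfected with LRH-1 and StAR promoter luciferase reporter; 0% = vehicle wells and 100% = parental cells lacking receptor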
# [5] = biological target: Steroidogenic factor 1 (Homo sapiens) (UniProt Q13285); experiment: inverse agonism at SF1 nuclear receptor – cell-based, luminescence, high throughput, counter-screen for LRH-1 inverse agonist project (AID 651614; in the data active = inhibition above about 44%;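 note: cells cotransfected with StAR promoter reporter and SF1 expression vector; 0% = vehicle on cells with receptor and 100% = vehicle on cells lacking receptor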); conditions: cell-based SF1 luciferase reporter, at 3.6 µM, stronger effect = higher value
# [6] = compounds suppressing VP16-driven luciferase signal – cell-based, luminescence, high throughput, counter-screen for LRH-1 inverse agonist project (AID 651615; in the data active = inhibition above about 33%); conditions: Gal4-VP16 luciferase reporter cells, at 3.6 µM, stronger effect = higher value
# [7] = biological target: Photoreceptor-specific nuclear receptor (Homo sapiens) (UniProt Q9Y5X4); experiment: retest of NR2E3-NCOR disrupting agonists – cell-based, luminescence, CHO-S two-hybrid, confirmation (AID 624378;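 active = average inhibition above a cutoff equal to the mean inhibition of all tested compounds plus one SD, cut at about 70% in these data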;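 note: 0% = DMSO in NR2E3 cells and 100% = DMSO in cells lacking NR2E3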); conditions: CHO-S mammalian two-hybrid NR2E3-NCOR, luciferase luminescence; at 3.98 µM; stronger effect = higher value
# [8] = nonselective effects on VP16 transactivation – cell-based, luminescence, CHO-S, high throughput, counter-screen for NR2E3 agonist project, confirmation (AID 624379;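 active = mean inhibition above a cutoff equal to the average over all tested compounds plus one standard deviation, cut at about 70% in these data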;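 note: luciferase from a UAS reporter driven by GAL4-VP16 transactivation; 0% = DMSO with VP16-transfected cells and 100% = DMSO with cells lacking VP16; higher means less reporter light so more repression of VP16 activity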); conditions: CHO-S GAL4-VP16 luciferase reporter, at 3.98 µM, stronger effect = higher value
# [9] = tested on: transactivating tegument protein VP16 (Human herpesvirus 1); experiment: compounds suppressing VP16-driven luciferase signal – cell-based, luminescence, single concentration, counter-screen for SRC2 inhibitor project (AID 652007; in the data active = inhibition above about 36%); conditions: cell-based VP16 transactivation luciferase reporter, at 8.9 µM, stronger effect = higher value
# [10] = biological target: Nuclear receptor coactivator 2 (Homo sapiens) (UniProt Q15596); experiment: inhibition of GAL4-SRC2 driven luciferase expression – cell-based, luminescence, HEK293, triplicate, confirmation (AID 652008;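 active = mean inhibition above 46.5%, the solvent-only control mean plus 3 SD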;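 note: 0% = DMSO-treated cells and 100% = Gossypol at 36 µM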); conditions: HEK293 GAL4-SRC2 luciferase reporter, at 8.9 µM, stronger effect = higher value
# Sequence of Nuclear receptor coactivator 2 (Homo sapiens) (Q15596 whole entry, looked up, the tested form may be a part): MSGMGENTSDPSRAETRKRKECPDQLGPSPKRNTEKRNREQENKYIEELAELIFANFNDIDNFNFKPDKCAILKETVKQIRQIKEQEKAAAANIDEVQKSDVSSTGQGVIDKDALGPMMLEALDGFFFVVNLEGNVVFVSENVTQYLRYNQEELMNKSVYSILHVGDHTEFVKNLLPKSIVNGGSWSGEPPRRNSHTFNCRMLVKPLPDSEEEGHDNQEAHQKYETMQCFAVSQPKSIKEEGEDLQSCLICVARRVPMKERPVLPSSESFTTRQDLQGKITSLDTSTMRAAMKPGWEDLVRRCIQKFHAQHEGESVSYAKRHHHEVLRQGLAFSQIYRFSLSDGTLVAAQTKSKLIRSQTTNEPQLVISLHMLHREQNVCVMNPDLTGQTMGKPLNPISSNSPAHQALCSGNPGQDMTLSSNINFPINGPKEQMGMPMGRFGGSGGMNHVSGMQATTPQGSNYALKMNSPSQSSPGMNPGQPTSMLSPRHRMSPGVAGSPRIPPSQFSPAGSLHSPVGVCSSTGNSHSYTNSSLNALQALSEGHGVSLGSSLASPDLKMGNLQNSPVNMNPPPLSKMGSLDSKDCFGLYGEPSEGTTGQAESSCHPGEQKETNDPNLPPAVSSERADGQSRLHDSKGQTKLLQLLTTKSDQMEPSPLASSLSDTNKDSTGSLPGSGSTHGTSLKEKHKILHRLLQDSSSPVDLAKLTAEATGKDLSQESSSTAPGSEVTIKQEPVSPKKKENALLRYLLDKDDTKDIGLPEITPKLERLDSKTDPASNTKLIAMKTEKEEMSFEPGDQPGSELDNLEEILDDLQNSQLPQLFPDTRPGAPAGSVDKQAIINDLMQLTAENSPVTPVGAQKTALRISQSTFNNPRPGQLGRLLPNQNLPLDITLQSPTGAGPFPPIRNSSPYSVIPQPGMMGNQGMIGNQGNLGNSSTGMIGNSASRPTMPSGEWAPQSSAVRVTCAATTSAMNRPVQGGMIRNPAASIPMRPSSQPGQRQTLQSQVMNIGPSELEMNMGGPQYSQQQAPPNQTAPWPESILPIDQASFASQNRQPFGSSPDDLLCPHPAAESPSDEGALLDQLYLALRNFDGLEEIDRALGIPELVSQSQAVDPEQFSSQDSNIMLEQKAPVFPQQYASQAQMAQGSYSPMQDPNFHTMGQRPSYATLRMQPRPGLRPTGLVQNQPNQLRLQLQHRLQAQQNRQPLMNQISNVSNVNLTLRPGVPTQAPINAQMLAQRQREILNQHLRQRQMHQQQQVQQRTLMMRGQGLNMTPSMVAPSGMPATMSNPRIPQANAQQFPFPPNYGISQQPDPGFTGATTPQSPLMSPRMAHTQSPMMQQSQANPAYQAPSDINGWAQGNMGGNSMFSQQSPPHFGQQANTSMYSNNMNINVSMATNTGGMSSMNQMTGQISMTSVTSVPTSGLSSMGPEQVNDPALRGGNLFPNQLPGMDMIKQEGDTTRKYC
# Sequence of Steroidogenic factor 1 (Homo sapiens) (Q13285 whole entry, looked up, the tested form may be a part): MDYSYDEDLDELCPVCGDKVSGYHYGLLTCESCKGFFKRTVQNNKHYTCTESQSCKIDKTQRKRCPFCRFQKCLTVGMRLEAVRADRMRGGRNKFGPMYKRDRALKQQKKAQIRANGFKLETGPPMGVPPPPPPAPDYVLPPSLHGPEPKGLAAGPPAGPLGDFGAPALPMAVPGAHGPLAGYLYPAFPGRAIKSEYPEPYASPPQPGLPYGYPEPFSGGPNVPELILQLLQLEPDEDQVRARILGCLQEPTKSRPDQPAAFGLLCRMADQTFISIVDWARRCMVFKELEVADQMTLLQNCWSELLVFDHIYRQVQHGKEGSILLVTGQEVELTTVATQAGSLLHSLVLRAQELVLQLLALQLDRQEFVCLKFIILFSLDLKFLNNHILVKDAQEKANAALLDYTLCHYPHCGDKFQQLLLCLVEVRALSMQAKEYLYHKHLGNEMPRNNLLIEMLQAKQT
# Sequence of Nuclear receptor coactivator 1 (Homo sapiens) (Q15788 whole entry, looked up, the tested form may be a part): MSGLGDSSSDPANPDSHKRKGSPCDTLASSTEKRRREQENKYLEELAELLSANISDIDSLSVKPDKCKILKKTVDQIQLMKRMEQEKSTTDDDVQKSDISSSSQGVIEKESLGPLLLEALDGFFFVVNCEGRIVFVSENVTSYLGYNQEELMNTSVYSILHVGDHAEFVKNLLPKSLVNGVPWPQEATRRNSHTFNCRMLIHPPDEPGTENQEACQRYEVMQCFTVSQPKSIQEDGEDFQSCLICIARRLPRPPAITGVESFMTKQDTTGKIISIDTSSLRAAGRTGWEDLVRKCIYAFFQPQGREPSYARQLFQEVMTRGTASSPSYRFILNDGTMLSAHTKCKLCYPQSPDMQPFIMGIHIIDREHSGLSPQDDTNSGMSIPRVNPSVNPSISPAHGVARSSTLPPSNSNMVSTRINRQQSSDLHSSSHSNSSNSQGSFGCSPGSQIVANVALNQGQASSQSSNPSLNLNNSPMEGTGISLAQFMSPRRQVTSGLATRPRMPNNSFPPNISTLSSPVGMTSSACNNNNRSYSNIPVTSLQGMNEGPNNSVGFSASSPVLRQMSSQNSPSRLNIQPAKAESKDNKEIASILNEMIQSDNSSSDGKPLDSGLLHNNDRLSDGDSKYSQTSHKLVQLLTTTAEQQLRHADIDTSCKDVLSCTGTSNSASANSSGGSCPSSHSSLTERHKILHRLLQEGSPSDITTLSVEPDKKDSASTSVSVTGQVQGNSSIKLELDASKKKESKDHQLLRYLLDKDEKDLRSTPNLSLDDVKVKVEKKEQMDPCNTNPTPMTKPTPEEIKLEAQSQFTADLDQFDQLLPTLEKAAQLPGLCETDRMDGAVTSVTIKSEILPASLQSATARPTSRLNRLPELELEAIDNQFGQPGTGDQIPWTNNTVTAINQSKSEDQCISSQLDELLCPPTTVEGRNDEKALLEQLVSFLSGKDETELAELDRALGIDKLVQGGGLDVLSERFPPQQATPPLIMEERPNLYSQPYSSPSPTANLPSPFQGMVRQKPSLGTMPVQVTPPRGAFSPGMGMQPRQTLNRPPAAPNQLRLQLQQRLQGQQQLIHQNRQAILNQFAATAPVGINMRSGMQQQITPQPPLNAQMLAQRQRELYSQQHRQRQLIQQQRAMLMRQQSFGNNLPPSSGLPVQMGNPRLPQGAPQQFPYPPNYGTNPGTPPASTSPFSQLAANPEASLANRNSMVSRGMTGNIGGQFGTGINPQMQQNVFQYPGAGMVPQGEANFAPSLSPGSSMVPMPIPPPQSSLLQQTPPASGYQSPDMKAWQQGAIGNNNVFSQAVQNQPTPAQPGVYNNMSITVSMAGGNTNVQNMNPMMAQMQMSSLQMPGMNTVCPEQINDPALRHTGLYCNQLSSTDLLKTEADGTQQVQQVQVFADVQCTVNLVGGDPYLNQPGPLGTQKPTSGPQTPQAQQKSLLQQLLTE
# Sequence of Nuclear receptor subfamily 5 group A member 2 (Homo sapiens) (O00482 whole entry, looked up): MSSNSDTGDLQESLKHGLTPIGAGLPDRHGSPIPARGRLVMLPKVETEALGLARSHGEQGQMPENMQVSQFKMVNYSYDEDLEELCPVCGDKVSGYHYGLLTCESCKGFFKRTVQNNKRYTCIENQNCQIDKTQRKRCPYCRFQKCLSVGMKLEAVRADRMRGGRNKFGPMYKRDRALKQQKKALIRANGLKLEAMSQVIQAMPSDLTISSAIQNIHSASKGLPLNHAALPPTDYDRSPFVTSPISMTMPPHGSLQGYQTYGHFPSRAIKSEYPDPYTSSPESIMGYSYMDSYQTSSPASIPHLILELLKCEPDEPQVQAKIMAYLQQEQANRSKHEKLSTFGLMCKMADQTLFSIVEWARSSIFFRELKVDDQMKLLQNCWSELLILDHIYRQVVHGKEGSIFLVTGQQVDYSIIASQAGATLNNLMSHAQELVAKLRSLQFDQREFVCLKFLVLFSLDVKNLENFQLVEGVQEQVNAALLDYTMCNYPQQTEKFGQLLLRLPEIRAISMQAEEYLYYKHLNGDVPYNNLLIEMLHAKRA
# Sequence of Photoreceptor-specific nuclear receptor (Homo sapiens) (Q9Y5X4 whole entry, looked up): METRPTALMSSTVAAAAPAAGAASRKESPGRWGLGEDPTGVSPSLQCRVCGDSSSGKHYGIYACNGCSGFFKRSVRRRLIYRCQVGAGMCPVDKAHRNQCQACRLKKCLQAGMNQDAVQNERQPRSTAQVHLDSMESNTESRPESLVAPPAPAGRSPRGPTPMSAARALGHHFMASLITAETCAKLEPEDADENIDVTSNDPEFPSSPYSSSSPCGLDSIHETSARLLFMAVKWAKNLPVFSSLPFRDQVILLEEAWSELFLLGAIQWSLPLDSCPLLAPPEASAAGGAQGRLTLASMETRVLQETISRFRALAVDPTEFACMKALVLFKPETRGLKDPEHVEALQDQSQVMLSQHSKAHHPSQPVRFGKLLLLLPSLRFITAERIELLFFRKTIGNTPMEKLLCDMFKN
smiles,measurement,setting,value
CC(C)(C)c1ccc(CSc2cnn(C(C)(C)C)c(=O)c2Cl)cc1,inhibition,[1],-34.9%
same,inhibition,[2],44.7% (active)
same,inhibition,[3],28.1% (active)
same,inhibition,[4],99.2% (active)
same,inhibition,[5],63.8% (active)
same,inhibition,[6],57.7% (active)
COC(=O)COc1cc(C)cc2oc(=O)c3c(c12)CCCC3,inhibition,[3],3.14%
same,inhibition,[4],46.5% (active)
same,inhibition,[5],50.6% (active)
same,inhibition,[6],-11.3%
CCCCCCN=C(CC)c1c(O)n(CCCC)c(=O)[nH]c1=O,inhibition,[7],84.2% (active)
same,inhibition,[8],56.9%
O=Cc1cn(Cc2cccc([N+](=O)[O-])c2)c2ccccc12,inhibition,[1],39.9%
same,inhibition,[2],30.7% (active)
same,inhibition,[3],65.6% (active)
same,inhibition,[4],74.4% (active)
same,inhibition,[5],80.3% (active)
same,inhibition,[6],14.4%
CCOC(=O)[C@]12Cc3cc(Cl)ccc3[C@H]1N(CC(=O)OC)C(=O)c1ccccc12,inhibition,[3],72.7% (active)
same,inhibition,[4],94.3% (active)
same,inhibition,[5],64.4% (active)
same,inhibition,[6],81.1% (active)
CCOC(=O)[C@]12Cc3cc(C)ccc3[C@H]1N(C1CCCCC1)C(=O)c1cc(OC)ccc12,inhibition,[3],63.5% (active)
same,inhibition,[4],97.4% (active)
same,inhibition,[5],78.2% (active)
same,inhibition,[6],87.9% (active)
CCOC(=O)[C@]12Cc3c(cc(OC)c(OC)c3OC)[C@H]1N(C1CCCCC1)C(=O)c1ccccc12,inhibition,[3],45.9% (active)
same,inhibition,[4],99.8% (active)
same,inhibition,[5],46.2% (active)
same,inhibition,[6],89.3% (active)
Cc1cccc(C)c1-n1nnnc1C(c1cccs1)N1CCC2(CC1)C(=O)NCN2c1ccccc1 (configuration not stated),inhibition,[1],22.3%
same,inhibition,[2],4.87%
COc1cccc2c1C(=O)c1c(O)c3c(c(O)c1C2=O)CC(O)(C(C)=NO)CC3OC1CC(N)C(O)C(C)O1 (configuration not stated),inhibition,[1],-12.8%
same,inhibition,[2],42.6% (active)
same,inhibition,[4],79.4% (active)
same,inhibition,[5],62.3% (active)
COc1cc2c(cc1OC)[C@@H]1C(=O)c3ccc4c(c3O[C@@H]1CO2)C[C@H](C(C)C)O4,inhibition,[3],34.2% (active)
same,inhibition,[4],68.7% (active)
same,inhibition,[5],61.4% (active)
same,inhibition,[6],57.4% (active)
COC(=O)C(C)Oc1cc(C)cc2oc(=O)c3c(c12)CCCC3 (configuration not stated),inhibition,[3],14.4%
same,inhibition,[4],63.3% (active)
same,inhibition,[5],55.9% (active)
same,inhibition,[6],-29.8%
CC(C)N(C(=O)CCl)c1ccccc1,inhibition,[3],19.8%
same,inhibition,[4],54.8% (active)
same,inhibition,[5],51.7% (active)
same,inhibition,[6],-6.55%
CC12CCC(O)CC1CCC1C2CCC2(C)C(C3=CC(=O)OC3)C(O)CC12O (configuration not stated),inhibition,[3],92.6% (active)
same,inhibition,[4],94.1% (active)
same,inhibition,[5],74.8% (active)
same,inhibition,[6],41% (active)
Cc1cc(S(=O)(=O)NC(C)C)ccc1OCC(=O)N1CCN(Cc2ccc3c(c2)OCO3)CC1,inhibition,[3],16.6%
same,inhibition,[4],52.9% (active)
same,inhibition,[5],40%
same,inhibition,[6],19.5%
CCC(C)N1C(=O)/C(=C\c2ccc(N3CCCCCC3)cc2)C(=O)NC1=S (configuration not stated),inhibition,[3],1.31%
same,inhibition,[4],58.9% (active)
same,inhibition,[5],40.2%
same,inhibition,[6],-2.53%
CN1C(=O)C(=Cc2ccc(N3CCCCCC3)cc2)C(=O)N(C)C1=O,inhibition,[3],9.79%
same,inhibition,[4],57% (active)
same,inhibition,[5],48.1% (active)
same,inhibition,[6],-4.85%
CCCCn1c(NC(=O)c2ccc(Br)o2)c(C(=O)OCC)c2nc3ccccc3nc21,inhibition,[3],27.1%
same,inhibition,[4],27.8%
same,inhibition,[5],45.6% (active)
same,inhibition,[6],7.64%
CCOc1cc(C=O)ccc1O,inhibition,[3],-4.06%
same,inhibition,[4],41.4% (active)
same,inhibition,[5],47.9% (active)
same,inhibition,[6],-3.05%
CC1=CC2OC3CC4OC(=O)C=CC=CC(=O)OCCC(C)C(O)C(=O)OCC2(CC1)C4(C)C31CO1 (configuration not stated),inhibition,[3],96.6% (active)
same,inhibition,[4],109% (active)
same,inhibition,[5],98.2% (active)
same,inhibition,[6],98.1% (active)
O=[N+]([O-])c1cc(F)c(N2CCCCCC2)cc1N1CCNCC1,inhibition,[3],14.3%
same,inhibition,[4],54.1% (active)
same,inhibition,[5],54.7% (active)
same,inhibition,[6],9.46%
Cc1cc(OCC(=O)OC(C)C)c2c3c(c(=O)oc2c1)CCCC3,inhibition,[3],14.7%
same,inhibition,[4],57.9% (active)
same,inhibition,[5],54.9% (active)
same,inhibition,[6],-9.99%
CCN1CCN(c2cc(N3CCCC3)c([N+](=O)[O-])cc2F)CC1,inhibition,[3],1.38%
same,inhibition,[4],51.2% (active)
same,inhibition,[5],46.4% (active)
same,inhibition,[6],15.6%
Cc1ccc(-n2nc(C)cc2NC(=O)COc2cc(C)cc3oc(=O)c4c(c23)CCC4)cc1,inhibition,[3],19.1%
same,inhibition,[4],60.3% (active)
same,inhibition,[5],61.2% (active)
same,inhibition,[6],-10.8%
OC1(c2ccc(F)cc2)CC2CCC(C1)N2Cc1nnnn1C1CCCC1 (configuration not stated),inhibition,[3],-7.67%
same,inhibition,[4],46.8% (active)
same,inhibition,[5],50.3% (active)
same,inhibition,[6],-0.39%
CC(=O)O[C@H]1C[C@@H]2OC3C=C(C)CCC3(C)[C@@]1(C)[C@@]21CO1 (some centres not stated),inhibition,[3],95.6% (active)
same,inhibition,[4],109% (active)
same,inhibition,[5],96.8% (active)
same,inhibition,[6],96.8% (active)
same,inhibition,[9],79.3% (active)
same,inhibition,[10],77.9% (active)
